Assays:
Assay in all cases: log2 ratio of Biotin-Ahx-Ub-VS probe labelling (fragment/DMSO); higher = less target engagement (more negative = stronger competition), active = hit call of the paper (q ≤ 0.05, log2 ratio ≤ -1)
Conditions in all cases: compound concentration: 200 uM; treatment time: 3 h
[1] = target: T1, OTUD6B (UniProt Q8N6M0)
T1 sequence (whole entry): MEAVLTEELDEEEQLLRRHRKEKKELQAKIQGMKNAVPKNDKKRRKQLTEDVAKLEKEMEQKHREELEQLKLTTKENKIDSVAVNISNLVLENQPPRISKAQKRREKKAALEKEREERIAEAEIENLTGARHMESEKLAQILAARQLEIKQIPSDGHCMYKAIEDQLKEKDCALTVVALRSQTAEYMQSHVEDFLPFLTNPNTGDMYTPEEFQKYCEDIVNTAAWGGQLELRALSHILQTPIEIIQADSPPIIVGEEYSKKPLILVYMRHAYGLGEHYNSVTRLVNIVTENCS
How it was run: (§1)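 The table lists average log2 ratios of fragment over vehicle, from an unpaired t-test on global-median-normalised Spectronaut label-free quantities. Proteins with ≥2 unique peptides were used. Samples were HEK293T lysate (495 µg) treated in triplicate with fragment at 200 µM or vehicle for 3 h, then with Biotin-Ahx-Ub-VS (0.5 µM final) for 1 h, with labelled DUBs NeutrAvidin-enriched and run by diaPASEF LC-MS/MS.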

[2] = target: T2, OTUD7B (UniProt Q6GQQ9)
T2 sequence (whole entry): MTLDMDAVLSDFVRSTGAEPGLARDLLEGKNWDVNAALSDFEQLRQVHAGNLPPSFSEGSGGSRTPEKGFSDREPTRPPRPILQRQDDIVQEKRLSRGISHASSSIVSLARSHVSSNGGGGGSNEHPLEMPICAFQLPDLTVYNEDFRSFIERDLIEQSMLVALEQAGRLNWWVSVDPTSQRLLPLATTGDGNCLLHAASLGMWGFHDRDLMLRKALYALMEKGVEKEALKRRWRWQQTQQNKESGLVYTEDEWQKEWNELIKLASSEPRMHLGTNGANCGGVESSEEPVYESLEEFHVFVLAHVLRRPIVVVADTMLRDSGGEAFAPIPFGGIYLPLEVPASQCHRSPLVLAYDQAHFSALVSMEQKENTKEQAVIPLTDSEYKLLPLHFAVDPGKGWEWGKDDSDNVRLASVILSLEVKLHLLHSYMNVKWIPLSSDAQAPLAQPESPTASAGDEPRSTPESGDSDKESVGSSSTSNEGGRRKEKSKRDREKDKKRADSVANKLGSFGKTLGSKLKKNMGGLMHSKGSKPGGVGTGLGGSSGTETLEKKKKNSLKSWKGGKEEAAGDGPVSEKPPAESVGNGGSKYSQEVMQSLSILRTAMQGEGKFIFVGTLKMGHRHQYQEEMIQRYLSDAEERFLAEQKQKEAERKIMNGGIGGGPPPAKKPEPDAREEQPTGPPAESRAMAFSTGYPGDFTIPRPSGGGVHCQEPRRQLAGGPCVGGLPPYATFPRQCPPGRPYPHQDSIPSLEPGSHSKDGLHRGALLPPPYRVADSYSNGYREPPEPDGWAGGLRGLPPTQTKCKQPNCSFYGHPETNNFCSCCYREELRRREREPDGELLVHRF
How it was run: as §1

[3] = target: PRPF8 (UniProt Q6P2Q9)
How it was run: as §1

[4] = target: T3, PSMD7 (UniProt P51665)
T3 sequence (whole entry): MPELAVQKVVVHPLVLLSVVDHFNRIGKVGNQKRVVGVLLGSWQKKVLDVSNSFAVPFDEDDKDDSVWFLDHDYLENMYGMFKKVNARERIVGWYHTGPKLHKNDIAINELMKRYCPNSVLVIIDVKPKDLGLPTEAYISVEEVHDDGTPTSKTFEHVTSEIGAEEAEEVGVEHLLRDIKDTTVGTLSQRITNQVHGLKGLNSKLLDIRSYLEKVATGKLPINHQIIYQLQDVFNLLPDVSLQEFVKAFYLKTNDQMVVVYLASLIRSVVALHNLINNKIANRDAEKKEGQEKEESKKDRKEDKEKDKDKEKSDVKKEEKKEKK
How it was run: as §1

[5] = target: UCHL1 (UniProt P09936)
How it was run: as §1

[6] = target: T4, UCHL3 (UniProt P15374)
T4 sequence (whole entry): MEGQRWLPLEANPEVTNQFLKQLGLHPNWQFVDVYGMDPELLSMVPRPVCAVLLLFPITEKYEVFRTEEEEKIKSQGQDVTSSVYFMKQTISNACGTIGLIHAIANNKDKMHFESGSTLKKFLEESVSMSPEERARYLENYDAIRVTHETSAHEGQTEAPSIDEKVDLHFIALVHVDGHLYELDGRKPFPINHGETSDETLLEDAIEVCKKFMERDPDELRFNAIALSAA
How it was run: as §1

[7] = target: T5, UCHL5 (UniProt Q9Y5K5)
T5 sequence (whole entry): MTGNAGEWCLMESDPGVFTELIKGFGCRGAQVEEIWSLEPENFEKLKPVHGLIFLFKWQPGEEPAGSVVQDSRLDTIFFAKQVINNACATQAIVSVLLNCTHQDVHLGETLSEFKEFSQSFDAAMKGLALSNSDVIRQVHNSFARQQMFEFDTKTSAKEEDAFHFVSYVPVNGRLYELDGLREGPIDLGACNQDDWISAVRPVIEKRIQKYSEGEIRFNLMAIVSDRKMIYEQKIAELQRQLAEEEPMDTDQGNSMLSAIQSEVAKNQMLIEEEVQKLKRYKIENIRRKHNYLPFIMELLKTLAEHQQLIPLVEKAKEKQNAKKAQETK
How it was run: as §1

[8] = target: USP10 (UniProt Q14694)
How it was run: as §1

[9] = target: T6, USP15 (UniProt Q9Y4E8)
T6 sequence (whole entry): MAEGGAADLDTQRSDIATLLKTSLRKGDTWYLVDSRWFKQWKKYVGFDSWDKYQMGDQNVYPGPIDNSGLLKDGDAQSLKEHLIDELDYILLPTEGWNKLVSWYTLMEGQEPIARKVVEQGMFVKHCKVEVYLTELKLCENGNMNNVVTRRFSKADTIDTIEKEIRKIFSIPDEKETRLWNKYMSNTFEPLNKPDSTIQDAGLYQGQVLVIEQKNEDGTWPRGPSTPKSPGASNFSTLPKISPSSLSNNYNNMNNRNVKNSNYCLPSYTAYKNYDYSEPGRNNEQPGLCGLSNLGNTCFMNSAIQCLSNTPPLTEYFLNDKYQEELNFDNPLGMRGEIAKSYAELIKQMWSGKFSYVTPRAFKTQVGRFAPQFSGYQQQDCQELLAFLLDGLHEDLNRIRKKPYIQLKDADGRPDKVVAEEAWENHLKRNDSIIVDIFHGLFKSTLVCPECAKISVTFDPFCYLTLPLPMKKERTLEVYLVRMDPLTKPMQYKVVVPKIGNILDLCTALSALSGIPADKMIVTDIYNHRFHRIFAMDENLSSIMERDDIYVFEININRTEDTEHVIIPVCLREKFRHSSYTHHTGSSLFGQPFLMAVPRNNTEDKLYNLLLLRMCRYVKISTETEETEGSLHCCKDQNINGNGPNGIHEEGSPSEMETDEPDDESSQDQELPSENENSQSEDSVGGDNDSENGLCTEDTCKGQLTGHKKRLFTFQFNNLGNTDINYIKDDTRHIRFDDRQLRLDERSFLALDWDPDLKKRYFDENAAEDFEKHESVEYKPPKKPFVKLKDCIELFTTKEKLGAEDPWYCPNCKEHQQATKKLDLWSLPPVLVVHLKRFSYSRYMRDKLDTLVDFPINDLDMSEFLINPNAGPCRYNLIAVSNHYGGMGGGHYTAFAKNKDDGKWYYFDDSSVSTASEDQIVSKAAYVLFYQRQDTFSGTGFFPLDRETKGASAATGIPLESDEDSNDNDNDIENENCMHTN
How it was run: as §1

[10] = target: USP16 (UniProt Q9Y5T5)
How it was run: as §1

Measured: log2 ratio of Biotin-Ahx-Ub-VS probe labelling

Chain of UCHL1 (P09936 whole entry, looked up): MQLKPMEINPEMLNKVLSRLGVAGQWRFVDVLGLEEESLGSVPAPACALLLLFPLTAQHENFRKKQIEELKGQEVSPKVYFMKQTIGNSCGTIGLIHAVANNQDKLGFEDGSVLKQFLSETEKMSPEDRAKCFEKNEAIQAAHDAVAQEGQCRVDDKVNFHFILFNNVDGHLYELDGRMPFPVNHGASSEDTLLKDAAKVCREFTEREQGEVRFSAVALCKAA
Chain of USP16 (Q9Y5T5 whole entry, looked up): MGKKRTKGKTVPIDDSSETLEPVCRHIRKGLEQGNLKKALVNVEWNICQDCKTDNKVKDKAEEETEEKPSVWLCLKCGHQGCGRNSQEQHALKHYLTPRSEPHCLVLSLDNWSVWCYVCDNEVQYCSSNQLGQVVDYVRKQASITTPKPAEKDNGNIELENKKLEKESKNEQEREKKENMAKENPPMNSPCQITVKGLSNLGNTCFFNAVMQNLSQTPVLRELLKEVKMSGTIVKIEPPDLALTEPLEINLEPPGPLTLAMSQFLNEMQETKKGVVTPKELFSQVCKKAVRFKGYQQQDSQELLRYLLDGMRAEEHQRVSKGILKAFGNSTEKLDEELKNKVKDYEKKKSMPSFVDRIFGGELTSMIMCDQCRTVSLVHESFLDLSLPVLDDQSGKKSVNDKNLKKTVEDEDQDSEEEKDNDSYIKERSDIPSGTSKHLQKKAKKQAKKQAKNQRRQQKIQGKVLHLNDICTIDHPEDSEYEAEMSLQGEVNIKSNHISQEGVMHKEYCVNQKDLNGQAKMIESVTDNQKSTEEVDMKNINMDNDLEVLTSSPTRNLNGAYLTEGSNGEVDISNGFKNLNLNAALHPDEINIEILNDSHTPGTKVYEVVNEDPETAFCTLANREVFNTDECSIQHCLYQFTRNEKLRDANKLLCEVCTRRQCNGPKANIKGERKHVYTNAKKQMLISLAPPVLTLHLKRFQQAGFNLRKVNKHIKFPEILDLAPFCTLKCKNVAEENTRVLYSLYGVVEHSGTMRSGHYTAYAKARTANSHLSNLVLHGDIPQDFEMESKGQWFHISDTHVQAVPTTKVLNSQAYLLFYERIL
Chain of USP10 (Q14694 whole entry): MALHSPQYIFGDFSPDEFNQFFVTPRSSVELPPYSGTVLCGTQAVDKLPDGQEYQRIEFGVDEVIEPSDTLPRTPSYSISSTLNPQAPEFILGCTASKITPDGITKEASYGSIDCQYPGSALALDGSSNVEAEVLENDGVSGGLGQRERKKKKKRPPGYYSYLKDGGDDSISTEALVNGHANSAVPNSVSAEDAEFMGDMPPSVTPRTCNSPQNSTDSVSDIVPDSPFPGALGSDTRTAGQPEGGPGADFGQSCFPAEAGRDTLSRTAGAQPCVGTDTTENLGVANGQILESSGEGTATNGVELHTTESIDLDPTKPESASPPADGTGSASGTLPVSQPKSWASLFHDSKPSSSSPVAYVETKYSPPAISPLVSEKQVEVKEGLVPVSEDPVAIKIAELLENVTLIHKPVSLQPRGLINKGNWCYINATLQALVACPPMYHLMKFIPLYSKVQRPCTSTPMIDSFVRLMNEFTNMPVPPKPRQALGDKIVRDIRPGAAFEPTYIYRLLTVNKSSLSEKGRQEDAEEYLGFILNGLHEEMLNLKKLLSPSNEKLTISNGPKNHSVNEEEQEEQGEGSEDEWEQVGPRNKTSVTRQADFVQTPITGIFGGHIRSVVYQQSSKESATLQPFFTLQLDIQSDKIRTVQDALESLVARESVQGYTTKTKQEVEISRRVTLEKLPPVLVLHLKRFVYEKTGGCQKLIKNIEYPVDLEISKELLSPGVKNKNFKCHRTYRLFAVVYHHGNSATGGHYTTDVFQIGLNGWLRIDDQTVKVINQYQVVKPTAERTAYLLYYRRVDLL

CC1Cc2ccccc2N1C(=O)CCl (stereo not given)
active: [5] -1.4
inactive: [1] -0.391 | [2] -0.238 | [3] -0.117 | [4] -0.328 | [6] 0.164 | [7] -0.572 | [8] -0.242 | [9] -0.382 | [10] 0.0877
